Assay in all cases: NCI-60 one-dose screen, 48 h (100 = growth as untreated, 0 = no growth, -100 = all killed)
For assay [1], the system named is COLO 205 colon. Conditions: 10 µM.
In assay [2] the test system is RXF 393 renal. Particulars: 10 µM unless noted.
For assay [3], the system named is SN12C renal. Particulars: 10 µM unless noted.
Assay [4] relates to UO-31 renal. Particulars: 10 µM unless noted.
The test system of assay [5] is CAKI-1 renal. Conditions: 10 µM unless noted.
The test system of assay [6] is A498 renal. Conditions: 10 µM unless noted.
The subject of assay [7] is HL-60(TB) leukemia. Particulars: 10 µM unless noted.
Assay [8] relates to OVCAR-8 ovarian. Conditions: 10 µM unless noted.
In assay [9] the test system is OVCAR-4 ovarian. Conditions: 10 µM unless noted.
The subject of assay [10] is SK-OV-3 ovarian. Conditions: 10 µM unless noted.
The subject of assay [11] is HS 578T breast. Conditions: 10 µM unless noted.
In assay [12] the test system is T-47D breast. Conditions: 10 µM unless noted.
The subject of assay [13] is BT-549 breast. Conditions: 10 µM.
The test system of assay [14] is MDA-MB-435 melanoma. Conditions: 10 µM unless noted.
For assay [15], the system named is A549/ATCC NSCLC. Conditions: 10 µM unless noted.
Assay [16] relates to MALME-3M melanoma. Particulars: 10 µM unless noted.
Assay [17] relates to UACC-257 melanoma. Conditions: 10 µM unless noted.
Assay [18] deals with HT29 colon. Conditions: 10 µM unless noted.
Assay [19] deals with U251 CNS. Particulars: 10 µM unless noted.
In assay [20] the test system is SK-MEL-2 melanoma. Conditions: 10 µM unless noted.

The values below come from PubChem BioAssay (NCI).

Compounds without any hit were thinned out: in the full panel of roughly 83,000, 20% have a hit.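 Each cell line was grown in a 96-well plate and treated with one concentration of compound for 48 hours. Values below 10 were considered active.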 Unmarked numbers belong to inactive results. Activity calls are given as the source filed them.

Consider `C[C@]12C[C@H](O)[C@H]3[C@@H](CCC4=CC(=O)CC[C@@]43C)[C@@H]1CC[C@@H]2O`, for which the growth in assay [1] was 99.8%; in assay [2] it was 109%; in [3], 101%; in [4], 77.7%; in assay [5], 88%; in assay [6], 116%. Further, the growth in assay [7] was 105%; in [8], 114%; in assay [9], 104%; in [10], 105%; in assay [11], 105%; in assay [12], 105%. For the same molecule, the results for the growth in assay [13] and in assay [14] were 104% and 101%, respectively.

Regarding `Oc1c(Br)cc(Br)cc1Br.[Cu+2]`, the growth in assay [15] is 98%; in [1], 108%; in [16], 86.4%; in assay [2], 109%; in assay [17], 101%; in assay [18] it was 104%. In addition, the growth is 110% in assay [19]; 95.3% in assay [20]; 110% in assay [3]; 81.2% in assay [4]; 104% in [5]; 106% in assay [6]. In addition, the growth in assay [7] is 87.9%; in assay [8], 103%; in [9], 87.4%; in assay [10], 94.3%; in assay [11], 109%; in assay [12], 119%. The growth in [13] was 122%.

With `COc1cc(C2CC(=O)Nc3nc(N)[se]c32)c(OC)c2c1OCO2` (configuration not stated), the growth in assay [15] was 58.9%; in assay [1] it was 112%; in assay [16], 102%; in assay [17], 116%; in [18] it was 98.5%; in [19] it was 48%. In addition, the growth in assay [20] was 101%; in [3], 97.3%; in [4], 86.8%; in assay [5], 89.8%; in assay [6], 102%; in [7], 84.4%. The growth in [8] is 104%; in assay [9] it was 96.3%; in assay [10], 78.3%; in assay [11], 91.2%; in assay [12], 89%; in assay [13], 101%.

Take `O=C(CCc1ccco1)NC1CCN(CC2(c3ccc(Cl)cc3)CCC2)CC1`: the growth in assay [15] was 8.74% (active); in assay [1] it was -30% (active); in assay [16], -17.9% (active); in assay [2], 28.4%; in assay [17], -4.36% (active); in assay [18], 10.5%. For the same molecule, the growth was 7.34% (active) in assay [19]; -24.3% (active) in assay [20]; 5.58% (active) in [3]; 10.7% in [4]; 5.62% (active) in assay [5]; -15% (active) in assay [6]. Moreover, the growth was -42.7% (active) in assay [7]; 12.2% in assay [8]; 13.8% in assay [10]; 28.7% in assay [11]; 15.4% in [12]; 12.4% in [13]. The growth in assay [14] was 4.28% (active).

For the molecule `CC(C)(C)[Si](C)(C)OC1[C@@H](O[Si](C)(C)C(C)(C)C)[C@@H](CNC(=O)NC(=O)CF)O[C@H]1n1cnc2c(NC(=O)Nc3ccccc3)ncnc21` (some centres not stated), the growth in [15] was 26.2%; in assay [1], 84.4%; in assay [16], 101%; in [2] it was 65.8%; in [18], 25.6%; in [19], 56.6%. Besides, the growth in assay [3] was 44.3%; in assay [4] it was 77.5%; in assay [5], 85.6%; in [6], 70.2%; in assay [7] it was 17.3%; in [8], 51.4%. The growth is 63.8% in [9]; 89.3% in [10]; 29.5% in assay [11]; 71.9% in assay [12]; 68.9% in assay [13]; 70.5% in assay [14].

As for `COC[CH2][Hg][C]#[C][Hg][CH2]COC`, the growth is 99.1% in [15]; 100% in assay [1]; 104% in assay [16]; 59.4% in [2]; 105% in assay [17]; 100% in assay [18]. Also, the growth in assay [20] is 41.9%; in assay [3] it was 96%; in [4], 92.8%; in assay [5], 94.8%; in assay [6], 103%; in [7] it was 89.3%. The growth is 61.2% in assay [9]; 96.5% in assay [10]; 85.3% in assay [11]; 91.7% in [12]; 111% in assay [13]; 43% in [14].

Take `Nc1ccc(N)c2c1Oc1ccccc1O2`: the growth in assay [15] is 107%; in assay [1], 106%; in assay [16], 111%; in assay [17], 102%; in assay [18], 110%; in assay [19], 94.3%. The growth in [20] was 95.9%; in assay [3] it was 86.1%; in [4], 134%; in assay [5] it was 84.3%; in assay [6], 92.9%; in assay [7], 69.4%. Besides, the growth was 97.5% in [8]; 110% in assay [9]; 94.6% in [10]; 75.2% in assay [11]; 98.1% in assay [12]; 97.9% in assay [13]. In addition, the growth in assay [14] is 109%.

Turning to `CCOc1cc(/C=N\Nc2nnc(C)n2N)c(C)cc1N(CCCl)CCCl`, the growth in assay [15] is 14.5%; in assay [2], 29.7%; in assay [17], -5.96% (active); in assay [18] it was 23.9%; in assay [19] it was 14.4%; in [20], 17.2%. Further, the growth in assay [3] is 17.3%; in assay [4], -42.2% (active); in [5] it was 11.8%; in assay [6], -26% (active); in [7] it was -48.9% (active); in assay [8] it was 19.5%. For the same molecule, the growth in assay [9] is 14.6%; in assay [10] it was 40.1%; in [11], 14.6%; in assay [12] it was 12.6%; in [13], 17%; in assay [14], 7.67% (active).

In the case of `CCOc1c(Cl)cc(CNC(C)C(O)c2ccccc2)cc1OC` (configuration not stated), the growth in assay [15] was 29.3%; in assay [1], 95%; in [16], 46.9%; in assay [2], 67%; in assay [17], 51.4%; in assay [18], 53.1%. Moreover, the growth in assay [19] is 34.3%; in [20], 72.7%; in assay [3] it was 79.8%; in assay [4], 92.6%; in assay [5] it was 87.9%; in assay [6], 32.9%. Also, the growth is 20.5% in assay [7]; 56.5% in [8]; 86.3% in assay [10]; 67.5% in assay [11]; 86% in [12]; 72.2% in assay [13]. For the same molecule, the growth in [14] was 1.97% (active).
